Reference: PubChem BioAssay (NCI)
The panel holds about 83,000 compounds, 20% with a hit somewhere; the sample as a whole holds those more often.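 Plates (96-well) were seeded with cells, treated with compound at one concentration, and incubated for 48 hours before percent growth was determined.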 Unmarked numbers belong to inactive results. The source made the active and inactive calls.

The compounds below were run on COLO 205 colon (assay: NCI-60 one-dose screen, 48 h (100 = growth as untreated, 0 = no growth, -100 = all killed)). Conditions: 10 µM.
Protocol: Cells are grown in 96 well plates and exposed to the test compound for 48 hours. Compounds are tested at a single concentration, which is 10^-5 M for most compounds. The reported endpoint is percent growth (GI% or GIPRCNT), where numbers from 0 - 100% represent growth inhibition, and numbers from -100% - 0 represent cell death. For example, a value of 40 represents 60% growth inhibition. A value of 0 means no net growth occurred over the course of the experiment. A value of -40 indicates 40% of cells at the beginning of the experiment died by the end of the experiment. A value of -100 means all cells are dead at the end of the experiment.
NCI-60 Human Tumor Cell Lines Screen was performed using the standard one-dose NCI protocol, which is described in more detail at https://dtp.cancer.gov/discovery_development/nci-60/default.htm.
Compounds with GIPRCNT values below 10 were considered active. Activity score was based on GIPRCNT using the following formula: […]
Score is 0 for GIPRCNT values of 100 or above, 50 for GIPRCNT values of 0, and 100 for GIPRCNT values of -100.
`CCCCN(CCCC)CC(O)c1ccccc1` (stereo not given) was tested, and the growth was 134%.
In the case of `C[C@]12CCC(=O)CC1CC[C@@H]1C2CC[C@@]2(C)C1CC[C@@H]2OC(=O)CC[Se][Se]CCC(=O)O[C@H]1CCC2[C@@H]3CCC4CC(=O)CC[C@]4(C)C3CC[C@@]21C` (stereo not given in full), the growth was 122%.
With `N#Cc1ncc(/N=C/c2ccc(N(CCCl)CCCl)cc2)s1` the growth was 99.4%.
Compound `CC12CCC3C(CC=C4CC(O)CCC43C)C1C/C(=C\N1CCOCC1)C2=O` (stereo not given) has a growth of 116%.
In the case of `CCC1CN1P(=O)(OCCOC)N1CC1CC` (stereo not given), the growth was 119%.
Work on `COc1cc(CNCCc2ccc(Cl)cc2)cc(OC)c1O` yielded a growth of 77.5%.
For `Cc1nnc([S-])s1.[Au+].c1ccc([PH+](c2ccccc2)c2ccccc2)cc1`, the growth was -31.7% (active).
For `CC(C)(C)N(Cc1ccccc1)N=O`, the growth was 108%.
For `C[CH2][Pb]([CH2]C)([CH2]C)[O]C(=O)COC`, the growth was -7.82% (active).
`Cc1ccc(C[As+](c2ccccc2)(c2ccccc2)c2ccccc2)cc1` was tested, and the growth was -55.7% (active).
With `C=CCN1C(=O)C(CC)(CCC(C)C)C(=O)NC1=S` (stereo not given) the growth was 108%.
For `COc1ccc(NP2(=O)OCC(C)(N)CO2)cc1` (stereo not given), the growth was 109%.
`Nc1ccc(N)c2c1Oc1ccccc1O2` gave a growth of 106%.
`O=[As]c1ccc(C(=O)c2ccc(Oc3ccccc3)cc2)cc1` (stereo not given) was tested, and the growth was -89.2% (active).
`CNC(=O)O/N=C(/C)c1ccc(Cl)cc1` showed a growth of 107%.
In the case of `COC[CH2][Hg][C]#[C][Hg][CH2]COC`, the growth was 100%.
Work on `O=C(CF)N(O)c1ccc(/C=C/c2ccccc2)cc1` yielded a growth of 68.8%.
With `NC(=O)C(Cl)Cl` the growth was 113%.
Compound `NS(=O)(=O)c1nc[nH]c1[N+](=O)[O-]` has a growth of 113%.
`N#C[Se]CCN1C(=O)C2C(C1=O)[C@H]1C=C[C@@H]2S1` (stereo not given in full) was tested, and the growth was 68.3%.
Work on `COc1cc(NCCCCCN=C(N)N)c2ncccc2c1` yielded a growth of 54.9%.
For `CCN(CC)c1ccc(C=C2C(=O)NC(=S)NC2=O)cc1`, the growth was 104%.
`CC1(C)CC2(CC(C)(C)c3cc(O)c(O)cc32)c2cc(O)c(O)cc21` showed a growth of 102%.
In the case of `CC1(CF)NC(=O)NC1=O` (stereo not given), the growth was 114%.
`C=CCc1ccc(OC(=O)Cc2ccccc2)c(OC)c1` showed a growth of 103%.
Compound `CCOC(=O)/C(C#N)=C/c1ccc(N(CCCl)CCCl)cc1` has a growth of 112%.
`n1nc(-c2nonc2-c2nn[nH]n2)n[nH]1` was tested, and the growth was 117%.
In the case of `CCOCC1(CCc2ccccc2)C(=O)NC(=S)NC1=O`, the growth was 109%.
For `O=S(=O)(c1ccc(Cl)cc1)C(Cl)(Cl)Cl`, the growth was 48%.
In the case of `CC(/C=N/N=C(N)N)=N/N=C(N)N`, the growth was 81.7%.
With `CC[CH2][Pb]([CH2]CC)([CH2]CC)[O]C(=O)C(F)(F)F` the growth was -72.5% (active).
`O=C1NC(=S)NC(=O)C1=Cc1ccccc1` was tested, and the growth was 103%.
For `Cc1ccc(C(=O)C2CN(C)CCC2(O)c2ccc(C)cc2)cc1` (stereo not given), the growth was 131%.
In the case of `C=C=[CH][Sn]([c]1ccccc1)([c]1ccccc1)[c]1ccccc1`, the growth was -84.2% (active).
In the case of `O=CN1N=C(c2ccccc2)CC1c1sc(N(CCCl)CCCl)nc1Cl` (stereo not given), the growth was 95.5%.
`CC1(C)N=C(N)N=C(N)N1c1ccc(CCCCc2ccc(Cl)cc2S(=O)(=O)F)c(Cl)c1` showed a growth of 15.9%.
For `C[C@]12CC[C@@H]3c4ccc(OC(=O)Cc5ccc(N(CCCl)CCCl)cc5)cc4CC[C@H]3[C@@H]1CC[C@@H]2OC(=O)Cc1ccc(N(CCCl)CCCl)cc1`, the growth was 104%.
Compound `CC1([N+](=O)[O-])COP(=O)(Nc2ccc(F)cc2)OC1` (stereo not given) has a growth of 107%.
Compound `CC(=O)O[C@H]1CCC2(C)C(=CCC3C2CCC2(C)/C(=N/OC(=O)c4ccc(N(CCCl)CCCl)cc4)CCC32)C1` (stereo not given in full) has a growth of 69.7%.
In the case of `CC(=O)N1N=C(c2ccccc2)CC1c1sc(N(CCCl)CCCl)nc1Cl` (stereo not given), the growth was 99.5%.
